Test results reported in PubChem BioAssay (Tox21).
Records with an inconclusive call do not appear. A call without a number means that no potency is given here. Activity calls are given as the source filed them. Unless noted, the call rests on the fitted dose curve; in most records, active means well fitted cell-killing curve with a large enough effect in the repeat runs; inconclusive means weak or mixed curves; inactive means no such curve, though single readings can be large or run the other way.

test system: not listed separately; assay: qHTS assay to identify small molecule antagonists of the peroxisome proliferator-activated receptor delta (PPARd) signaling pathway - cell viability counter screen (AID 743213); conditions: PPARd-bla HEK293H viability, CellTiter-Glo luminescence, 17 h; series mostly up to 62 µM; viability change, negative = cytotoxic: at the top concentration; further: nearly all actives have a fitted effect of over 50% in size
In short: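 Viability counter-screen, qHTS format: PPARd-bla HEK293H, L165041 300 nM final, 17 h compound exposure at 37 C, CellTiter-Glo luminescence after 30 min RT.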

Structure (SMILES) | Potency | viability change, negative = cytotoxic
Cc1cccc2ccccc12 | inactive | 
O=C(O)Cc1cccc2ccccc12 | inactive | 
O=C(O)CN(CC(=O)O)CC(=O)O | inactive | 
COc1cc(O)c(C(=O)c2ccccc2)cc1S(=O)(=O)O | inactive | 
CCCCCCCCCCCCCC(=O)OC(C)C |  | 6.31% (inactive)
COc1cc(C=O)ccc1O | inactive | 
CC1=NN(c2ccccc2)C(=O)C1 | inactive | 
C[C@]12C[C@H](O)[C@H]3[C@@H](CCC4=CC(=O)CC[C@@]43C)[C@@H]1CC[C@@H]2C(=O)CO | inactive | 
CCCCC/C(C=O)=C\c1ccccc1 | inactive | 
CC(O)COc1ccccc1 (stereo not given) | inactive | 
O=C1CCCCCN1 | inactive | 
Cc1cnc(NC(=O)C2=C(O)c3ccccc3S(=O)(=O)N2C)s1 | inactive | 
CC(=O)c1ccc(S(=O)(=O)NC(=O)NC2CCCCC2)cc1 | inactive | 
Cn1cnc2c1c(=O)[nH]c(=O)n2C | inactive | 
COC(=O)C1CCC(C(=O)OC)CC1 (stereo not given) | inactive | 
O=C(OCc1ccccc1)c1ccccc1 | inactive | 
COc1ccccc1O |  | 15.6% [at 80.4 µM] (inactive)
CCOC(=O)C(C)(C)Oc1ccc(Cl)cc1 | inactive | 
c1ccc2[nH]c(-c3cscn3)nc2c1 |  | -31.2% [at 80.4 µM] (inactive)
NC(=O)c1ccc([N+](=O)[O-])cc1Cl |  | 9.32% (inactive)
Cc1c(N(C)C)c(=O)n(-c2ccccc2)n1C | inactive | 
Cc1ccc(O)c(-n2nc3ccccc3n2)c1 | inactive | 
COCCOCCOC | inactive | 
CC(C)CC(C)CC(O)CC(C)C (stereo not given) |  | -1.71% (inactive)
Oc1cccc(O)c1 | inactive | 
CCCCCCCCCCCCCCCCCC(=O)OCC(O)CO (stereo not given) | inactive | 
COCC(C)N (stereo not given) | inactive | 
CCn1cc(C(=O)O)c(=O)c2ccc(C)nc21 | inactive | 
C=CCOC(=O)CC(C)C | inactive | 
COC(=O)c1ccc(C=O)cc1 | inactive | 

biological target: Peroxisome proliferator-activated receptor delta (Homo sapiens) (UniProt Q03181); assay: qHTS assay to identify small molecule antagonists of the peroxisome proliferator-activated receptor delta (PPARd) signaling pathway (AID 743215; active means well fitted inhibition curve with a large enough effect in the signal ratio in the repeat runs, not every such curve was filed as active; the % refers to the signal ratio;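 further: cells stimulated with agonist L165041 at 300 nM final during compound exposure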); conditions: HEK293H PPARd-UAS-bla, beta-lactamase FRET ratio, antagonist, 17 h; series mostly up to 62 µM; ratio activity, negative = inhibition: at the top concentration
In short: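 Screen format: qHTS, antagonist mode. HEK293H PPARd-bla cells received compound and 300 nM L165041 (final), 17 h, 37 C. Beta-lactamase detected via FRET substrate fluorescence, 2 h, room temperature.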

Sequence of Peroxisome proliferator-activated receptor delta (Homo sapiens) (Q03181 whole entry, looked up): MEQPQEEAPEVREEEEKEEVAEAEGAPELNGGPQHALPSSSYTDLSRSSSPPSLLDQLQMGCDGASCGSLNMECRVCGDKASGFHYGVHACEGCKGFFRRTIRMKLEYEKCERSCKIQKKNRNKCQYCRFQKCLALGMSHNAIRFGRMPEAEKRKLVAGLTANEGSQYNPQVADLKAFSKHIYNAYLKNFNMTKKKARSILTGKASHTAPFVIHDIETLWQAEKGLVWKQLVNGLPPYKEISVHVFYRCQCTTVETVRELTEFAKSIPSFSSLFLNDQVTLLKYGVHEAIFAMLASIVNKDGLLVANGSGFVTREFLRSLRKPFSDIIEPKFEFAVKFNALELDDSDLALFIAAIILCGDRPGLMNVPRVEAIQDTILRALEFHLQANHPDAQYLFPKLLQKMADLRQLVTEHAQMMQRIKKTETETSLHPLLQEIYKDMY

Structure (SMILES) | outcome | ratio activity, negative = inhibition
Cc1cccc2ccccc12 | inactive | 
O=C(O)Cc1cccc2ccccc12 | inactive | 
O=C(O)CN(CC(=O)O)CC(=O)O | inactive | 
COc1cc(O)c(C(=O)c2ccccc2)cc1S(=O)(=O)O | inactive | 
CCCCCCCCCCCCCC(=O)OC(C)C | inactive | 
COc1cc(C=O)ccc1O | inactive | 
CC1=NN(c2ccccc2)C(=O)C1 | inactive | 
C[C@]12C[C@H](O)[C@H]3[C@@H](CCC4=CC(=O)CC[C@@]43C)[C@@H]1CC[C@@H]2C(=O)CO | inactive | 
CCCCC/C(C=O)=C\c1ccccc1 | inactive | 
CC(O)COc1ccccc1 (stereo not given) | inactive | 
O=C1CCCCCN1 | inactive | 
Cc1cnc(NC(=O)C2=C(O)c3ccccc3S(=O)(=O)N2C)s1 | inactive | 
CC(=O)c1ccc(S(=O)(=O)NC(=O)NC2CCCCC2)cc1 | inactive | 
Cn1cnc2c1c(=O)[nH]c(=O)n2C | inactive | 
COC(=O)C1CCC(C(=O)OC)CC1 (stereo not given) | inactive | 
O=C(OCc1ccccc1)c1ccccc1 | inactive | 
COc1ccccc1O |  | -4.3% [at 80.4 µM] (inactive)
CCOC(=O)C(C)(C)Oc1ccc(Cl)cc1 | inactive | 
c1ccc2[nH]c(-c3cscn3)nc2c1 | inactive | 
NC(=O)c1ccc([N+](=O)[O-])cc1Cl | inactive | 
Cc1c(N(C)C)c(=O)n(-c2ccccc2)n1C | inactive | 
Cc1ccc(O)c(-n2nc3ccccc3n2)c1 | inactive | 
COCCOCCOC | inactive | 
CC(C)CC(C)CC(O)CC(C)C (stereo not given) | inactive | 
Oc1cccc(O)c1 | inactive | 
CCCCCCCCCCCCCCCCCC(=O)OCC(O)CO (stereo not given) | inactive | 
COCC(C)N (stereo not given) | inactive | 
CCn1cc(C(=O)O)c(=O)c2ccc(C)nc21 | inactive | 
C=CCOC(=O)CC(C)C | inactive | 
COC(=O)c1ccc(C=O)cc1 | inactive | 
